According to the supplement of paper PMC6992640:

system: UCD52 (cells of a triple-negative basal-like breast cancer xenograft); test: cell viability of combination (% of vehicle); higher = less cytotoxic; conditions: 1 µM; 72 h; partner dose: 10 nM
Description: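 PDX cells were treated for 72 h with each drug at 1 µM plus afatinib (10 nM; 1 µM for WHIM30). Luciferase viability is expressed as percent of vehicle.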

SMILES	cell viability of combination
CC[C@@]1(O)C(=O)OCc2c1cc1n(c2=O)Cc2cc3c(CN(C)C)c(O)ccc3nc2-1 [Topotecan] + CN(C)C/C=C/C(=O)Nc1cc2c(Nc3ccc(F)c(Cl)c3)ncnc2cc1O[C@H]1CCOC1 [Afatinib]	76.4
CCOc1cc2ncc(C#N)c(Nc3ccc(F)c(Cl)c3)c2cc1NC(=O)C=CCN(C)C [Pelitinib (EKB-569)] + CN(C)C/C=C/C(=O)Nc1cc2c(Nc3ccc(F)c(Cl)c3)ncnc2cc1O[C@H]1CCOC1 [Afatinib]	28.6
CNC(=O)c1cc(Oc2ccc(NC(=O)Nc3ccc(Cl)c(C(F)(F)F)c3)cc2)ccn1.Cc1ccc(S(=O)(=O)O)cc1 [Sorafenib Tosylate] + CN(C)C/C=C/C(=O)Nc1cc2c(Nc3ccc(F)c(Cl)c3)ncnc2cc1O[C@H]1CCOC1 [Afatinib]	42.3
COC(=O)C1=C(C)NC(C)=C(C(=O)OC2CCCN(Cc3ccccc3)C2)C1c1cccc([N+](=O)[O-])c1.Cl (stereo not given) [Benidipine HCl] + CN(C)C/C=C/C(=O)Nc1cc2c(Nc3ccc(F)c(Cl)c3)ncnc2cc1O[C@H]1CCOC1 [Afatinib]	79.2
Cc1c(-c2ccc(O)cc2)n(Cc2ccc(OCCN3CCCCCC3)cc2)c2ccc(O)cc12.Cl [Bazedoxifene HCl] + CN(C)C/C=C/C(=O)Nc1cc2c(Nc3ccc(F)c(Cl)c3)ncnc2cc1O[C@H]1CCOC1 [Afatinib]	69.7
CNC(=O)c1cc(Oc2ccc(NC(=O)Nc3ccc(Cl)c(C(F)(F)F)c3)cc2)ccn1 [Sorafenib] + CN(C)C/C=C/C(=O)Nc1cc2c(Nc3ccc(F)c(Cl)c3)ncnc2cc1O[C@H]1CCOC1 [Afatinib]	52.2
C1=C\COCc2cc(ccc2OCCN2CCCC2)Nc2nccc(n2)-c2cccc(c2)COC/1 [Pacritinib] + CN(C)C/C=C/C(=O)Nc1cc2c(Nc3ccc(F)c(Cl)c3)ncnc2cc1O[C@H]1CCOC1 [Afatinib]	47.9
COc1ccc(C[C@H](N)C(=O)N[C@@H]2[C@H](O)[C@H](n3cnc4c(N(C)C)ncnc43)O[C@@H]2CO)cc1.Cl.Cl [Puromycin dihydrochloride] + CN(C)C/C=C/C(=O)Nc1cc2c(Nc3ccc(F)c(Cl)c3)ncnc2cc1O[C@H]1CCOC1 [Afatinib]	18.2
Cl.Nc1ccn(C2OC(CO)C(O)C2O)c(=O)n1 (stereo not given) [Cytarabine hydrochloride] + CN(C)C/C=C/C(=O)Nc1cc2c(Nc3ccc(F)c(Cl)c3)ncnc2cc1O[C@H]1CCOC1 [Afatinib]	72.2
C#Cc1cccc(Nc2ncnc3cc(OCCOC)c(OCCOC)cc23)c1.Cl [Erlotinib Hydrochloride] + CN(C)C/C=C/C(=O)Nc1cc2c(Nc3ccc(F)c(Cl)c3)ncnc2cc1O[C@H]1CCOC1 [Afatinib]	54.5
Cc1cc(Nc2ncc(Cl)c(Nc3ccccc3S(=O)(=O)C(C)C)n2)c(OC(C)C)cc1C1CCNCC1 + CN(C)C/C=C/C(=O)Nc1cc2c(Nc3ccc(F)c(Cl)c3)ncnc2cc1O[C@H]1CCOC1 [Afatinib]	28.7
CC1=C(C(=O)OC(C)C)C(c2cccc([N+](=O)[O-])c2)C(C(=O)OC2CN(C(c3ccccc3)c3ccccc3)C2)=C(N)N1 (stereo not given) [Azelnidipine] + CN(C)C/C=C/C(=O)Nc1cc2c(Nc3ccc(F)c(Cl)c3)ncnc2cc1O[C@H]1CCOC1 [Afatinib]	52.3
CCN(CC)CCCC(C)Nc1ccnc2cc(Cl)ccc12.O=P(O)(O)O.O=P(O)(O)O (stereo not given) [Chloroquine diphosphate] + CN(C)C/C=C/C(=O)Nc1cc2c(Nc3ccc(F)c(Cl)c3)ncnc2cc1O[C@H]1CCOC1 [Afatinib]	48.5
O=C(O)c1cc(O)c(O)c(O)c1 [Gallic acid] + CN(C)C/C=C/C(=O)Nc1cc2c(Nc3ccc(F)c(Cl)c3)ncnc2cc1O[C@H]1CCOC1 [Afatinib]	73.6
Cc1c(C(=O)NN2CCCCC2)nn(-c2ccc(Cl)cc2Cl)c1-c1ccc(Cl)cc1 [Rimonabant] + CN(C)C/C=C/C(=O)Nc1cc2c(Nc3ccc(F)c(Cl)c3)ncnc2cc1O[C@H]1CCOC1 [Afatinib]	75
CC(C)(C)Cn1c(N)nc2ccc(-c3[nH]c(C(C)(C)C)nc3-c3ccc(F)cc3)nc21.CS(=O)(=O)O.CS(=O)(=O)O + CN(C)C/C=C/C(=O)Nc1cc2c(Nc3ccc(F)c(Cl)c3)ncnc2cc1O[C@H]1CCOC1 [Afatinib]	30.3
CC(C)CC(NC(=O)CNC(=O)c1cc(Cl)ccc1Cl)B(O)O (stereo not given) + CN(C)C/C=C/C(=O)Nc1cc2c(Nc3ccc(F)c(Cl)c3)ncnc2cc1O[C@H]1CCOC1 [Afatinib]	18.1
COC(=O)NC(C(=O)NC(Cc1ccccc1)C(O)CN(Cc1ccc(-c2ccccn2)cc1)NC(=O)C(NC(=O)OC)C(C)(C)C)C(C)(C)C (stereo not given) [Atazanavir] + CN(C)C/C=C/C(=O)Nc1cc2c(Nc3ccc(F)c(Cl)c3)ncnc2cc1O[C@H]1CCOC1 [Afatinib]	56.9
CCc1oc2ccccc2c1C(=O)c1cc(Br)c(O)c(Br)c1 [Benzbromarone] + CN(C)C/C=C/C(=O)Nc1cc2c(Nc3ccc(F)c(Cl)c3)ncnc2cc1O[C@H]1CCOC1 [Afatinib]	77.2
CN(C)c1ccc(O)c2c1CC1CC3C(N(C)C)C(=O)C(C(N)=O)=C(O)C3(O)C(=O)C1=C2O.Cl (stereo not given) [Minocycline HCl] + CN(C)C/C=C/C(=O)Nc1cc2c(Nc3ccc(F)c(Cl)c3)ncnc2cc1O[C@H]1CCOC1 [Afatinib]	75.9

SMILES	cell viability of combination
CN1CCC(COc2cnc(-c3cccc(Cn4nc(-c5cccc(C#N)c5)ccc4=O)c3)nc2)CC1 + CN(C)C/C=C/C(=O)Nc1cc2c(Nc3ccc(F)c(Cl)c3)ncnc2cc1O[C@H]1CCOC1 [Afatinib]	60.5
C=C(c1ccc(C(=O)O)cc1)c1cc2c(cc1C)C(C)(C)CCC2(C)C [Bexarotene] + CN(C)C/C=C/C(=O)Nc1cc2c(Nc3ccc(F)c(Cl)c3)ncnc2cc1O[C@H]1CCOC1 [Afatinib]	82.4
[O-]n1ccccc1=S.[O-]n1ccccc1=S.[Zn+2] [Zinc Pyrithione] + CN(C)C/C=C/C(=O)Nc1cc2c(Nc3ccc(F)c(Cl)c3)ncnc2cc1O[C@H]1CCOC1 [Afatinib]	56
COC(=O)NC(C(=O)N1CCCC1c1ncc(-c2ccc(-c3ccc(-c4cnc(C5CCCN5C(=O)C(NC(=O)OC)C(C)C)[nH]4)cc3)cc2)[nH]1)C(C)C (stereo not given) + CN(C)C/C=C/C(=O)Nc1cc2c(Nc3ccc(F)c(Cl)c3)ncnc2cc1O[C@H]1CCOC1 [Afatinib]	59.1
CC1CC(=O)NN=C1c1ccc(NN=C(C#N)C#N)cc1 (stereo not given) [Levosimendan] + CN(C)C/C=C/C(=O)Nc1cc2c(Nc3ccc(F)c(Cl)c3)ncnc2cc1O[C@H]1CCOC1 [Afatinib]	75
Clc1ccc(C(Cn2ccnc2)OCc2c(Cl)cccc2Cl)c(Cl)c1.O=[N+]([O-])O (stereo not given) [Isoconazole nitrate] + CN(C)C/C=C/C(=O)Nc1cc2c(Nc3ccc(F)c(Cl)c3)ncnc2cc1O[C@H]1CCOC1 [Afatinib]	78.3
CC(C)Nc1cc(-c2c[nH]c(C(=O)NC(CO)c3cccc(Cl)c3)c2)c(Cl)cn1 (stereo not given) + CN(C)C/C=C/C(=O)Nc1cc2c(Nc3ccc(F)c(Cl)c3)ncnc2cc1O[C@H]1CCOC1 [Afatinib]	50.5
Nc1ccn(C2OC(CO)C(O)C2O)c(=O)n1 (stereo not given) [Cytarabine] + CN(C)C/C=C/C(=O)Nc1cc2c(Nc3ccc(F)c(Cl)c3)ncnc2cc1O[C@H]1CCOC1 [Afatinib]	65.7
C=C1C(=CC=C2CCCC3(C)C2CCC3C(C)CCCC(C)(C)O)CC(O)CC1O (stereo not given) [Calcitriol] + CN(C)C/C=C/C(=O)Nc1cc2c(Nc3ccc(F)c(Cl)c3)ncnc2cc1O[C@H]1CCOC1 [Afatinib]	43.3
COCCOC(=O)C1=C(C)NC(C)=C(C(=O)OCC=Cc2ccccc2)C1c1cccc([N+](=O)[O-])c1 (stereo not given) [Cilnidipine] + CN(C)C/C=C/C(=O)Nc1cc2c(Nc3ccc(F)c(Cl)c3)ncnc2cc1O[C@H]1CCOC1 [Afatinib]	70.6
CSc1ccc2c(c1)N(CCC1CCCCN1C)c1ccccc1S2.Cl (stereo not given) [Thioridazine HCl] + CN(C)C/C=C/C(=O)Nc1cc2c(Nc3ccc(F)c(Cl)c3)ncnc2cc1O[C@H]1CCOC1 [Afatinib]	58.1
CC(C)(C)c1ccc(C(=O)CCCN2CCC(OC(c3ccccc3)c3ccccc3)CC2)cc1 [Ebastine] + CN(C)C/C=C/C(=O)Nc1cc2c(Nc3ccc(F)c(Cl)c3)ncnc2cc1O[C@H]1CCOC1 [Afatinib]	70.1
CNCCC(Oc1cccc2ccccc12)c1cccs1.Cl (stereo not given) [Duloxetine HCl] + CN(C)C/C=C/C(=O)Nc1cc2c(Nc3ccc(F)c(Cl)c3)ncnc2cc1O[C@H]1CCOC1 [Afatinib]	59.8
COc1cc2ncnc(Nc3ccc(F)c(Cl)c3)c2cc1NC(=O)C=CCN1CCCCC1 + CN(C)C/C=C/C(=O)Nc1cc2c(Nc3ccc(F)c(Cl)c3)ncnc2cc1O[C@H]1CCOC1 [Afatinib]	33
CC1(C)CCC(c2ccc(Cl)cc2)=C(CN2CCN(c3ccc(C(=O)NS(=O)(=O)c4ccc(NC(CCN5CCOCC5)CSc5ccccc5)c(S(=O)(=O)C(F)(F)F)c4)cc3)CC2)C1 (stereo not given) [ABT-263 (Navitoclax)] + CN(C)C/C=C/C(=O)Nc1cc2c(Nc3ccc(F)c(Cl)c3)ncnc2cc1O[C@H]1CCOC1 [Afatinib]	38
COc1cc2nccc(Oc3ccc(NC(=O)NC4CC4)c(Cl)c3)c2cc1C(N)=O [Lenvatinib (E7080)] + CN(C)C/C=C/C(=O)Nc1cc2c(Nc3ccc(F)c(Cl)c3)ncnc2cc1O[C@H]1CCOC1 [Afatinib]	39.8
CC(O)C(=O)O.CC(O)C(=O)O.CN1CCN(c2ccc3c(c2)NC(=C2C(=O)N=c4cccc(F)c4=C2N)N3)CC1 [Dovitinib Dilactic acid] + CN(C)C/C=C/C(=O)Nc1cc2c(Nc3ccc(F)c(Cl)c3)ncnc2cc1O[C@H]1CCOC1 [Afatinib]	56.7
CC(C)c1nc(N(C)S(C)(=O)=O)nc(-c2ccc(F)cc2)c1C=CC(O)CC(O)CC(=O)[O-].CC(C)c1nc(N(C)S(C)(=O)=O)nc(-c2ccc(F)cc2)c1C=CC(O)CC(O)CC(=O)[O-].[Ca+2] (stereo not given) [Rosuvastatin Calcium] + CN(C)C/C=C/C(=O)Nc1cc2c(Nc3ccc(F)c(Cl)c3)ncnc2cc1O[C@H]1CCOC1 [Afatinib]	55.2
O=C1C=CC=CC1=C1NC(=C2C=CC=CC2=O)N(c2ccc(C(=O)O)cc2)N1 [Deferasirox] + CN(C)C/C=C/C(=O)Nc1cc2c(Nc3ccc(F)c(Cl)c3)ncnc2cc1O[C@H]1CCOC1 [Afatinib]	68.2
Cc1c(Cl)cccc1Nc1ccccc1C(=O)O [Tolfenamic Acid] + CN(C)C/C=C/C(=O)Nc1cc2c(Nc3ccc(F)c(Cl)c3)ncnc2cc1O[C@H]1CCOC1 [Afatinib]	78.5
